From the supplement of paper PMC13380429

Legend:
[1] = test system: Vero E6 infected with SARS-CoV-2; test: morphology score (similarity to uninfected cells); higher = more like uninfected cells; conditions: 24 h
[2] = test system: Vero E6 infected with SARS-CoV-2; test: SARS-CoV-2 infection rate relative to infected DMSO; higher = more infection, active = 60 or less; conditions: 24 h

In the case of O=C1c2ccccc2C(=O)C1c1ccc(Cl)cc1 [chlorindione] (10 µM), the morphology score [1] is reported as 0.011 and the SARS-CoV-2 infection rate [2] is reported as 102% (inactive).

With C[C@@H]1CN(Cc2ccc(F)cc2)[C@@H](C)CN1C(=O)c1cc2c(C(=O)C(=O)N(C)C)cn(C)c2cc1Cl [talmapimod] (10 µM) the morphology score [1] was 0.103 and the SARS-CoV-2 infection rate [2] was 88.5% (inactive).

Nc1ccn([C@@H]2O[C@H](CO)[C@@H](O)C2(F)F)c(=O)n1 [gemcitabine] (0.833333 µM) was tested, and the morphology score [1] was -0.00574 and the SARS-CoV-2 infection rate [2] was 114% (inactive).

With NCCCC[C@H](NC(=O)[C@@H]1CCCN1C(=O)[C@@H]1CSSC[C@H](NC(=O)CNC(=O)CNC(=O)CN)C(=O)N[C@@H](Cc2ccc(O)cc2)C(=O)N[C@@H](Cc2ccccc2)C(=O)N[C@@H](CCC(N)=O)C(=O)N[C@@H](CC(N)=O)C(=O)N1)C(=O)NCC(N)=O [terlipressin] (10 µM) the morphology score [1] was 0.0361 and the SARS-CoV-2 infection rate [2] was 112% (inactive).

Cc1ccc(C)c(Oc2ccncc2C(=O)N2CCN(C3CC3)c3ccccc32)c1 (10 µM) was tested, and the morphology score [1] was 0.133 and the SARS-CoV-2 infection rate [2] was 108% (inactive).

With COc1ccc(-c2cc(=O)c3c(OC)c(OC)c(OC)c(OC)c3o2)cc1 [tangeritin] (10 µM) the morphology score [1] was 0.00246 and the SARS-CoV-2 infection rate [2] was 105% (inactive).

CCOc1ccc(-c2ccc(Cn3c(CC(C)(C)C(=O)O)c(SC(C)(C)C)c4cc(OCc5ccc(C)cn5)ccc43)cc2)cn1 (0.833333 µM) was tested, and the morphology score [1] was 0.228 and the SARS-CoV-2 infection rate [2] was 118% (inactive).

With COc1ccc2cc(C(C)C(=O)Oc3ccc(C(N)=S)cc3)ccc2c1 (stereo not drawn) (10 µM) the morphology score [1] was 0.117 and the SARS-CoV-2 infection rate [2] was 97% (inactive).

For N#C[C@@H]1CCCN1C(=O)CNC12CC3CC(CC(O)(C3)C1)C2 [vildagliptin] (10 µM), the morphology score [1] was 0.00182 and the SARS-CoV-2 infection rate [2] was 91% (inactive).

In the case of CC1(C)CCC(C)(C)c2cc(NC(=O)c3ccc(C(=O)O)cc3)ccc21 [tamibarotene] (10 µM), the morphology score [1] is reported as 0.135 and the SARS-CoV-2 infection rate [2] is reported as 108% (inactive).

With C1CCC(NC2CCCCC2)CC1 [dicyclohexylamine] (10 µM) the morphology score [1] was -0.191 and the SARS-CoV-2 infection rate [2] was 114% (inactive).

With CN[C@H](CC(C)C)C(=O)N[C@H]1C(=O)N[C@@H](CC(N)=O)C(=O)N[C@H]2C(=O)N[C@H]3C(=O)N[C@H](C(=O)N[C@H](C(=O)O)c4cc(O)cc(O)c4-c4cc3ccc4O)[C@H](O[C@H]3C[C@](C)(N)[C@@H](O)[C@H](C)O3)c3ccc(c(Cl)c3)Oc3cc2cc(c3O[C@@H]2O[C@H](CO)[C@@H](O)[C@H](O)[C@H]2O[C@H]2C[C@](C)(NCc3ccc(-c4ccc(Cl)cc4)cc3)[C@@H](O)[C@H](C)O2)Oc2ccc(cc2Cl)[C@H]1O [oritavancin] (10 µM) the morphology score [1] was 0.0399 and the SARS-CoV-2 infection rate [2] was 92% (inactive).

In the case of CC(C)N[C@H]1CCn2c(=O)[nH]c3cccc(c32)[C@@H]1O [zilpaterol] (10 µM), the morphology score [1] is reported as 0.19 and the SARS-CoV-2 infection rate [2] is reported as 106% (inactive).

For C[C@@H](O)[C@@H]1NC(=O)[C@H](CCCCN)NC(=O)[C@@H](Cc2c[nH]c3ccccc23)NC(=O)[C@H](Cc2ccccc2)NC(=O)[C@@H](NC(=O)[C@H](N)Cc2ccccc2)CSSC[C@@H](C(=O)N[C@H](CO)[C@@H](C)O)NC1=O [octreotide] (10 µM), the morphology score [1] was 0.0589 and the SARS-CoV-2 infection rate [2] was 102% (inactive).

In the case of C[C@@H](O)[C@H]1C(=O)N2C(C(=O)O)=C(SCCNC=N)C[C@H]12 [imipenem] (10 µM), the morphology score [1] is reported as -0.161 and the SARS-CoV-2 infection rate [2] is reported as 114% (inactive).

In the case of Cc1cc(C)c(/C=C2\C(=O)Nc3ccccc32)[nH]1 [semaxanib] (10 µM), the morphology score [1] is reported as 0.208 and the SARS-CoV-2 infection rate [2] is reported as 96% (inactive).

For Nc1ncccc1-c1nc2ccc(-c3ccccc3)nc2n1-c1ccc(C2(N)CCC2)cc1 (10 µM), the morphology score [1] was 0.702 and the SARS-CoV-2 infection rate [2] was 29.5% (active).

With Nn1cnc2cc3ccccc3cc2c1=O [centazolone] (10 µM) the morphology score [1] was -0.195 and the SARS-CoV-2 infection rate [2] was 116% (inactive).

In the case of COc1ccccc1Oc1c(NS(=O)(=O)c2ccc(C)cn2)nc(-c2ccncc2)nc1OC (10 µM), the morphology score [1] is reported as 0.183 and the SARS-CoV-2 infection rate [2] is reported as 85.5% (inactive).

For OC[C@H]1O[C@@H](c2ccc(Cl)c(Cc3ccc(O[C@H]4CCOC4)cc3)c2)[C@H](O)[C@@H](O)[C@@H]1O [empagliflozin] (10 µM), the morphology score [1] was -0.159 and the SARS-CoV-2 infection rate [2] was 106% (inactive).

For OCc1ccc(O[C@@H]2O[C@H](CO)[C@@H](O)[C@H](O)[C@H]2O)cc1 [gastrodin] (10 µM), the morphology score [1] was 0.19 and the SARS-CoV-2 infection rate [2] was 106% (inactive).

In the case of CC(O)Cn1cnc2c1c(=O)n(C)c(=O)n2C (stereo not drawn) [Proxyphylline] (10 µM), the morphology score [1] is reported as 0.074 and the SARS-CoV-2 infection rate [2] is reported as 97% (inactive).

With C[N+]1(C)[C@@H]2C[C@@H](OC(=O)[C@H](CO)c3ccccc3)C[C@H]1[C@@H]1O[C@@H]12 [methscopolamine] (10 µM) the morphology score [1] was -0.0273 and the SARS-CoV-2 infection rate [2] was 96% (inactive).

For CC(=O)c1cnc2ccc(-c3cc(Cl)c(O)c(Cl)c3)nc2c1N[C@H]1CC[C@H](CN(C)C)CC1 (0.833333 µM), the morphology score [1] was 0.294 and the SARS-CoV-2 infection rate [2] was 96% (inactive).

Cc1cc2ncc(C(=O)NCC(C)(C)NCC(=O)N3CCC[C@H]3C#N)cn2n1 [anagliptin] (10 µM) was tested, and the morphology score [1] was -0.112 and the SARS-CoV-2 infection rate [2] was 110% (inactive).

In the case of CC[C@@H]1C(=O)N(C)c2cnc(Nc3ccc(C(=O)NC4CCN(C)CC4)cc3OC)nc2N1C1CCCC1 (10 µM), the morphology score [1] is reported as -0.305 and the SARS-CoV-2 infection rate [2] is reported as 104% (inactive).

Cc1c[nH]c2ncnc(N3CCC(CN)(C(=O)Nc4cccc(OC(=O)N(C)C)c4)CC3)c12 (10 µM) was tested, and the morphology score [1] was 0.156 and the SARS-CoV-2 infection rate [2] was 94% (inactive).

With O=[N+]([O-])c1cccc2cn[nH]c12 [7-nitroindazole] (10 µM) the morphology score [1] was 0.0542 and the SARS-CoV-2 infection rate [2] was 100% (inactive).

OC(c1ccccc1)(c1ccccc1)C12CC[N+](CCOCc3ccccc3)(CC1)CC2 [umeclidinium] (10 µM) was tested, and the morphology score [1] was 0.162 and the SARS-CoV-2 infection rate [2] was 101% (inactive).

With CCN(CC)CCOC(=O)C1(c2ccc([N+](=O)[O-])cc2)CCCC1 [nitrocaramiphen] (10 µM) the morphology score [1] was 0.137 and the SARS-CoV-2 infection rate [2] was 104% (inactive).

With N=C(N)NC(=O)Cc1c(Cl)cccc1Cl [guanfacine] (10 µM) the morphology score [1] was 0.255 and the SARS-CoV-2 infection rate [2] was 86% (inactive).

For CC(=O)Nc1nnc(S(N)(=O)=O)s1 [acetazolamide] (10 µM), the morphology score [1] was 0.0392 and the SARS-CoV-2 infection rate [2] was 85.5% (inactive).

In the case of CC1(C)C(=O)NC2=C1C(=O)C(=O)c1ccccc12 (0.833333 µM), the morphology score [1] is reported as -0.0548 and the SARS-CoV-2 infection rate [2] is reported as 114% (inactive).

O=C(Nc1c(Cl)cncc1Cl)c1ccc(OC(F)F)c(OCC2CC2)c1 [roflumilast] (10 µM) was tested, and the morphology score [1] was 0.202 and the SARS-CoV-2 infection rate [2] was 97% (inactive).
